Our source for the Potency and outcome values is PubChem BioAssay (Tox21).

Assay [1] can be described thus: qHTS assay to identify aromatase inhibitors - cell viability counter screen (AID 743084).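 Note: cells stimulated with testosterone during compound exposure; nearly all actives have a fitted effect of over 55% in size.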 Note: potency is the fitted concentration of half-maximal effect. A general note: In qHTS, concentration-response curves come from the screen itself.
In assay [2] the target is Aryl hydrocarbon receptor (Homo sapiens) (UniProt P35869). The assay can be described thus: qHTS assay to identify small molecule that activate the aryl hydrocarbon receptor (AhR) signaling pathway (AID 743085).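 Note: HG2L7.5c1 human HepG2 liver cells with stably integrated DRE-driven firefly reporter; series mostly up to about 70 µM; nearly all actives have a fitted effect of over 15% in size.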 The gist of the method:
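Compounds were tested in HepG2 hepatocellular carcinoma cells harbouring a stably integrated luciferase gene under control of 20 DREs. Increased reporter signal after 24 h treatment at 37C was taken as AhR activation.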

Assay [3] in a line: qHTS assay to identify small molecule that activate the aryl hydrocarbon receptor (AhR) signaling pathway - cell viability counter screen (AID 743086). Note: nearly all actives have a fitted effect of over 45% in size. Note: potency is the fitted concentration of half-maximal effect. In short, it runs like this:
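HepG2-AhR-luc (HG2L7.5c1) cells, 4000/well, were preincubated 5 h at 37C, exposed to compound in qHTS format for 24 hr at 37C, then given CellTiter-Fluor for 30 min; viability was read as fluorescence in the reporter wells.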

Assay [4] addresses Peroxisome proliferator-activated receptor gamma (Homo sapiens) (UniProt P37231). As to the kind of experiment: qHTS assay to identify small molecule agonists of the peroxisome proliferator-activated receptor gamma (PPARg) signaling pathway (AID 743094; active = well fitted activation curve with a large enough effect in the signal ratio in the repeat runs, not every such curve was filed as active; the % refers to the signal ratio). In short, it runs like this:
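GeneBLAzer PPARg UAS-bla HEK293H cells carrying a stably integrated beta-lactamase reporter were pre-incubated 5 h at 37C, then exposed to compounds in DMSO for 17 h at 37C; LiveBLAzer B/G FRET substrate was added for 1 h at room temperature and fluorescence read.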

Assay [5] has the same target. As to the kind of experiment: qHTS assay to identify small molecule antagonists of the peroxisome proliferator-activated receptor gamma (PPARg) signaling pathway (AID 743191; calls by dose curve; note: series mostly up to about 63 µM; nearly all actives have a fitted effect of over 30% in size). The gist of the method:
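GeneBLAzer PPARg UAS-bla HEK293H cells carrying a UAS-driven beta-lactamase reporter were plated at 3000 cells/well, preincubated 5 h at 37C, then given compound for 17 h at 37C; LiveBLAzer B/G FRET substrate was read after 1 h at room temperature.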

Assay [6] in a line: qHTS assay to identify small molecule antagonists of the peroxisome proliferator-activated receptor gamma (PPARg) signaling pathway - cell viability counter screen (AID 743194). Note: nearly all actives have a fitted effect of over 55% in size. In short, it runs like this: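 PPARg-UAS-bla HEK293H cells were plated, rested 5 h at 37 C, then treated with compounds plus rosiglitazone (50 nM final) for 17 h at 37 C; viability was then read by CellTiter-Glo luminescence after 30 min at room temperature.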

The nature of assay [7]: qHTS assay for small molecule agonists of the antioxidant response element (ARE) signaling pathway - cell viability counter screen (AID 743203; calls by dose curve; note: nearly all actives have a fitted effect of over 55% in size). The gist of the method: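 CellSensor ARE-bla HepG2 cells, 2,000 per well, rested 5 hrs at 37C/5% CO2, then exposed to compound in DMSO for 16 hrs; viability read as CellTiter-Glo luminescence after 30 min at room temperature, in the reporter wells.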

Assay [8] can be described thus: qHTS assay for small molecule activators of the heat shock response signaling pathway - cell viability counter screen (AID 743209). Note: nearly all actives have a fitted effect of over 50% in size. The gist of the method:
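CellSensor HSE-bla HeLa cells, plated overnight at 37 C/5% CO2, were exposed to compounds in DMSO for 5 h at 37 C. Viability was then read in the same wells by CellTiter-Glo luminescence after 30 min at room temperature.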

The nature of assay [9]: qHTS assay for small molecule activators of the heat shock response signaling pathway (AID 743210; active = well fitted activation curve with a large enough effect in the signal ratio in the repeat runs, with a control signal flat, not every such curve was filed as active; the % refers to the signal ratio;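 note: HeLa cells with beta-lactamase reporter driven by heat shock elements; series mostly up to about 63 µM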). The gist of the method:
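Reporter gene assay: HeLa cells stably bearing an HSE-bla construct, compound treatment 5 h at 37 C, LiveBLAzer substrate 2.5 h at RT, fluorescence intensity.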

A short description of assay [10]: qHTS assay for small molecule agonists of the antioxidant response element (ARE) signaling pathway (AID 743202; active = well fitted activation curve with a large enough effect in the signal ratio in the repeat runs, not every such curve was filed as active; the % refers to the signal ratio; note: potency is the fitted concentration of half-maximal effect). In short, it runs like this: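 Compounds delivered in DMSO to ARE-bla HepG2 cells (2,000 cells/well, pre-incubated 5 h) and left 16 h at 37 C. LiveBLAzer B/G FRET substrate then added for 2 h at RT before fluorescence reading.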

Records with an inconclusive call do not appear. The source made the active and inactive calls. Unless noted, calls come from the whole dose curve; as a rule, active = well fitted curve in the direction sought with a large enough effect in the repeat runs; inconclusive = weak or mixed curves; inactive = no such curve, though single readings can be large; an effect the other way counts as inactive or inconclusive.

Sequence of Peroxisome proliferator-activated receptor gamma (Homo sapiens) (P37231 whole entry, looked up): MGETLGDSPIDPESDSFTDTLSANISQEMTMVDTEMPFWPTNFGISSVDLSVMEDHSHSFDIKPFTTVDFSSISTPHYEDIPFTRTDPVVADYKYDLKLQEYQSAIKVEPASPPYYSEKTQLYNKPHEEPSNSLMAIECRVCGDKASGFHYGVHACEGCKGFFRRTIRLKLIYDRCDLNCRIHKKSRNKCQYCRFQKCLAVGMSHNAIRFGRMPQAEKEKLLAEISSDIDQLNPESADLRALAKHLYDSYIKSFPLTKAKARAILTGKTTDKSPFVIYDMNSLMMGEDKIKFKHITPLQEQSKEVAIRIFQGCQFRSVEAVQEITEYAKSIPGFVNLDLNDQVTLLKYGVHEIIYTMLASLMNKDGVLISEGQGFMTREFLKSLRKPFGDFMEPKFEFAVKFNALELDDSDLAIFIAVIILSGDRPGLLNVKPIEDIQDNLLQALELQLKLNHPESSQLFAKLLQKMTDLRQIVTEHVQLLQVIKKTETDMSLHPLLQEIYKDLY
Sequence of Aryl hydrocarbon receptor (Homo sapiens) (P35869 whole entry, looked up): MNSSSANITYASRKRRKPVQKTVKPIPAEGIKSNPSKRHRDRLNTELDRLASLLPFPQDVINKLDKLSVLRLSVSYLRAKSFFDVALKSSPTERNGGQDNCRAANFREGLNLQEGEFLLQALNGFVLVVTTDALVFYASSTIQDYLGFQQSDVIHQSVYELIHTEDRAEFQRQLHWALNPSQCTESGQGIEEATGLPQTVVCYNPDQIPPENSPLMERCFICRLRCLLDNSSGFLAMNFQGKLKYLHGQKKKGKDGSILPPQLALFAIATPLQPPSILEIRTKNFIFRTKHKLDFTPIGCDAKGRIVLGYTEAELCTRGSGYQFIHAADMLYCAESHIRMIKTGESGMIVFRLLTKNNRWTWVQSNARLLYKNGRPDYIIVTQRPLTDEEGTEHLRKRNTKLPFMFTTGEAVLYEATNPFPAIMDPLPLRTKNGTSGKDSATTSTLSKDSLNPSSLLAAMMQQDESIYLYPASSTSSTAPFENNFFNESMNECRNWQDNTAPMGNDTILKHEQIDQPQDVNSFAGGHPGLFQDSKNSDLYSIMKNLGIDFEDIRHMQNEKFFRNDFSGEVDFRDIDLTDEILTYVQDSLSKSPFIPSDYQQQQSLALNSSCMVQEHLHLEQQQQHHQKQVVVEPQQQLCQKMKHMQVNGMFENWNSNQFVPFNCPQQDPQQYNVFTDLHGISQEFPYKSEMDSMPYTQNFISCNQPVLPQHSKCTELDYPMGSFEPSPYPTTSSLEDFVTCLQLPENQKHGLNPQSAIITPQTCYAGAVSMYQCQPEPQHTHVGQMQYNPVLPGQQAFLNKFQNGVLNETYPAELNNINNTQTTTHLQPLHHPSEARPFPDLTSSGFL

In the case of `CC(=O)OCCC1CCCCC1`, the Potency entry in [1], in [2], in [3], in [5], in assay [6] and in [7] was “inactive” throughout. For the same compound, the Potency entry in [8] and in [9] was “inactive” each time. For the same compound, in assay [4], the call was inactive.

With `CC1=CC[C@@]23C[C@@H]1C(C)(C)[C@@H]2CC[C@H]3C`, the Potency entry in assay [1], in assay [2], in assay [3], in [5], in [7] and in assay [8] was “inactive” in each case. Moreover, the Potency entry in assay [9] is “inactive”. The compound was classed as inactive in assay [4].

Take `CCCCCCCCCCCCCCCC(=O)OCC`: the Potency result in assay [1], in assay [2], in [3], in [5], in assay [6] and in assay [7] was “inactive” throughout. The Potency entry in assay [8] and in [9] was “inactive” each time. Besides, the result in assay [4] was inactive.

`O=C1OC[C@H](Cc2cccc(O)c2)[C@H]1Cc1cccc(O)c1`: the Potency result in [1], in [2], in [3], in assay [5], in assay [8] and in assay [9] was “inactive” in each case. Further, the outcome in assay [4] was inactive.

Regarding `COc1ccc(C2C(=O)c3ccccc3C2=O)cc1`, the Potency entry in [1], in [2], in [3], in [5], in [10] and in [8] was “inactive” in each case. For the same compound, the Potency entry in assay [9] is “inactive”. Also, in assay [4], the call was inactive.

Regarding `Cc1cc(CCC(=O)OCCOCCOCCOC(=O)CCc2cc(C)c(O)c(C(C)(C)C)c2)cc(C(C)(C)C)c1O`, the Potency entry in assay [1], in assay [2], in [3], in assay [6], in [10] and in [7] was “inactive” each time. Further, the Potency result in [8] was “inactive”. The compound was classed as inactive in [4].

With `O=C(O)CCC(=O)c1ccc(-c2ccccc2)cc1`, the Potency result in assay [1], in assay [2], in assay [3], in assay [5], in assay [6] and in assay [7] was “inactive” each time. In addition, in assay [9], the Potency result was “inactive”. Also, the result in assay [4] was inactive.

Consider `CN1C(CSCC(F)(F)F)Nc2cc(Cl)c(S(N)(=O)=O)cc2S1(=O)=O` (centres undefined), for which the Potency result in assay [1], in [2], in [3], in assay [5], in assay [6] and in [7] was “inactive” throughout. Further, the Potency entry in assay [8] and in [9] was “inactive” throughout. Also, the outcome in assay [4] was inactive.

Regarding `CCN(CC)c1ccc(C(=C2C=CC(=[N+](CC)CC)C=C2)c2ccc(S(=O)(=O)O)cc2S(=O)(=O)[O-])cc1`, the Potency in assay [1] and in [3] was 19.3 µM (active) throughout. Besides, the Potency entry in [2], in assay [5] and in assay [9] was “inactive” throughout. The call in assay [4] was inactive.

Turning to `CC[C@H]1OC(=O)[C@H](C)[C@@H](O[C@H]2C[C@@](C)(OC)[C@@H](O)[C@H](C)O2)[C@H](C)[C@@H](O[C@@H]2O[C@H](C)C[C@H](N(C)C)[C@H]2O)[C@](C)(O)C[C@@H](C)C(=O)[C@H](C)[C@@H](O)[C@]1(C)O`, the Potency entry in assay [1], in assay [2], in assay [3], in assay [6] and in [10] was “inactive” throughout. For the same compound, the compound was called inactive in [4].

`O=C(O)CO`: the Potency result in [1], in [2], in assay [3], in assay [5], in [6] and in [8] was “inactive” throughout. Besides, the Potency result in [9] was “inactive”. The result in assay [4] was inactive.

As to `CC(=O)NCCO`, the Potency entry in [1], in [2], in [3], in [5], in assay [6] and in [7] was “inactive” each time. Further, the Potency result in assay [8] and in [9] was “inactive” throughout. Further, in [4], the result was inactive.

As to `CC(C)COC(=O)COc1cc(Cl)c(Cl)cc1Cl`, the Potency entry in assay [1], in assay [2], in [3], in assay [5], in [6] and in assay [7] was “inactive” in each case. Also, the Potency result in assay [8] and in [9] was “inactive” in each case. In [4], the call was inactive.

Turning to `O=C1[C@@H]2[C@H]3CC[C@H](C3)[C@@H]2C(=O)N1CCCCN1CCN(c2ncccn2)CC1`, the Potency result in assay [1], in assay [2], in assay [3], in assay [5], in assay [6] and in assay [7] was “inactive” in each case. The Potency result in assay [8] and in assay [9] was “inactive” throughout. For the same compound, the outcome in assay [4] was inactive.

For the compound `O=C(Oc1ccccc1)c1ccc2ccccc2c1O`, the Potency result in assay [1], in assay [2], in assay [3], in assay [5], in assay [10] and in assay [7] was “inactive” throughout. Besides, the Potency result in assay [8] and in assay [9] was “inactive” each time. Besides, the compound was classed as inactive in assay [4].

Take `c1ccc2sc(SSc3nc4ccccc4s3)nc2c1`: the Potency result in assay [1], in assay [2], in assay [3], in assay [6], in [7] and in assay [8] was “inactive” throughout. For the same compound, the compound was classed as inactive in assay [4]. The Potency in [10] was 13 µM (active).

`CC1CCCC(=O)C1=O` (centres undefined): the Potency result in assay [1], in assay [2], in assay [3], in assay [5], in [6] and in assay [7] was “inactive” each time. The Potency result in assay [8] and in assay [9] was “inactive” throughout. The compound was called inactive in assay [4].
